# Sampled rows, rich in hits. Any-hit rate of the full collection: about 8.1%.
# MCF10A rereplic: inducers of DNA re-replication in MCF 10A breast cells; MCF 10A DNA re-replication, Hoechst nuclear intensity, 48 h; Potency, µM (highest dose often 46.1 µM), for inactives: top-dose activity, positive = re-replication, most hits filed as activators; hit rate 2.9% among 350,000; also: % of control where 0% means no effect; nearly all actives have a fitted effect of over 50% in size
# KB-V1 cytotox: kills drug-selected multidrug resistant KB-V1 cells; KB-V1 MDR cells viability, CellTiter-Glo, 72 h; Potency, µM (highest dose often 46.1 µM), hits mostly cytotoxic; hit rate 3.4% among 400,000; also: % is scaled to controls: 0 for no effect and ±100 for the full control effect; nearly all actives have a fitted effect of over 60% in size
#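 Potencies derive from concentration-effect curves fitted to normalized luminescence (CellTiter-Glo) of KB-V1 cells treated for 72 h at 37 degrees C in phenol-red-free DMEM containing 10% FBS.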
# KB-3-1 tox: KB-3-1 parental cell cytotoxicity. KB-3-1 viability, CellTiter-Glo ATP luminescence, 72 h. Potency, µM (highest dose often 46.1 µM), most hits filed as cytotoxic. hit rate 1.4% among 400,000; also: % is scaled to controls: 0 for no effect and ±100 for the full control effect; nearly all actives have a fitted effect of over 60% in size
#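 Cytotoxicity in the drug-sensitive parental line KB-3-1 was scored as loss of CellTiter-Glo luminescence following 72 h incubation with compound. Values come from curve fitting of normalized concentration-response data.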
# ELG1 DNA repair: blocks ELG1-dependent DNA repair in HEK293T cells. HEK293T ELG1-luciferase reporter, luminescence, 16 h; DNA damage induced by 5-fluorouridine. Potency, µM (doses to about 46.1 µM), for inactives: at the highest dose activity change, negative = inhibition, hits mostly inhibitors. hit rate 2.3% among 330,000; also: % is scaled to controls: 0 for no effect and ±100 for the full control effect; nearly all actives have a fitted effect of over 55% in size
#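 HEK293T cells expressing luciferase-tagged ELG1 (2,000/well) received 5-Fluorouridine plus compound or DMSO for 16 hr at 37 °C. Luciferase was read by ONE-Glo luminescence after 30 min at room temperature.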
# SW480 rereplic: inducers of DNA re-replication in SW480 colon cancer cells. SW480 DNA re-replication, Hoechst DNA content imaging, 48 h. Potency, µM (series often up to 46.1 µM), for the others: top-dose re-replication activation, actives largely listed as activators. hit rate 1.8% among 340,000. AID 624297; also: % of control where 0% means no effect; nearly all actives have a fitted effect of over 55% in size
#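 Per well, 250 cells were exposed to pinned compound for 48 hr. Nuclear DNA was visualised with Hoechst (40 min, 37 C) and total object intensity recorded by fluorescence scanning.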
# ELG1 FLuc counter: luciferase inhibition in cell-free luciferin readout for ELG1 hits. AID 624247. cell-free firefly luciferase luminescence counter-screen, ViewLux. hit rate 3% among 350. Potency, µM (highest dose often 46.1 µM), without a hit: at the top dose activity change, negative = inhibition, most hits filed as inhibitors. shares compounds with ELG1 DNA repair; also: % is scaled to controls: 0 for no effect and ±100 for the full control effect
# ELG1-Luc inh: human ELG1 repair inhibition, luciferase-tagged ELG1 confirmation; shares compounds with ELG1 DNA repair; Potency, µM (titrated, usually from 46.1 µM), inactives show at the highest dose activity change, negative = inhibition, hits mostly inhibitors; HEK293T ELG1-luciferase levels, luminescence; cells co-treated with 5-fluorouridine; hit rate 68% among 670; AID 624248; also: % is scaled to controls: 0 for no effect and ±100 for the full control effect; nearly all actives have a fitted effect of over 55% in size
# Target sequence (Q96QE3 whole entry, looked up): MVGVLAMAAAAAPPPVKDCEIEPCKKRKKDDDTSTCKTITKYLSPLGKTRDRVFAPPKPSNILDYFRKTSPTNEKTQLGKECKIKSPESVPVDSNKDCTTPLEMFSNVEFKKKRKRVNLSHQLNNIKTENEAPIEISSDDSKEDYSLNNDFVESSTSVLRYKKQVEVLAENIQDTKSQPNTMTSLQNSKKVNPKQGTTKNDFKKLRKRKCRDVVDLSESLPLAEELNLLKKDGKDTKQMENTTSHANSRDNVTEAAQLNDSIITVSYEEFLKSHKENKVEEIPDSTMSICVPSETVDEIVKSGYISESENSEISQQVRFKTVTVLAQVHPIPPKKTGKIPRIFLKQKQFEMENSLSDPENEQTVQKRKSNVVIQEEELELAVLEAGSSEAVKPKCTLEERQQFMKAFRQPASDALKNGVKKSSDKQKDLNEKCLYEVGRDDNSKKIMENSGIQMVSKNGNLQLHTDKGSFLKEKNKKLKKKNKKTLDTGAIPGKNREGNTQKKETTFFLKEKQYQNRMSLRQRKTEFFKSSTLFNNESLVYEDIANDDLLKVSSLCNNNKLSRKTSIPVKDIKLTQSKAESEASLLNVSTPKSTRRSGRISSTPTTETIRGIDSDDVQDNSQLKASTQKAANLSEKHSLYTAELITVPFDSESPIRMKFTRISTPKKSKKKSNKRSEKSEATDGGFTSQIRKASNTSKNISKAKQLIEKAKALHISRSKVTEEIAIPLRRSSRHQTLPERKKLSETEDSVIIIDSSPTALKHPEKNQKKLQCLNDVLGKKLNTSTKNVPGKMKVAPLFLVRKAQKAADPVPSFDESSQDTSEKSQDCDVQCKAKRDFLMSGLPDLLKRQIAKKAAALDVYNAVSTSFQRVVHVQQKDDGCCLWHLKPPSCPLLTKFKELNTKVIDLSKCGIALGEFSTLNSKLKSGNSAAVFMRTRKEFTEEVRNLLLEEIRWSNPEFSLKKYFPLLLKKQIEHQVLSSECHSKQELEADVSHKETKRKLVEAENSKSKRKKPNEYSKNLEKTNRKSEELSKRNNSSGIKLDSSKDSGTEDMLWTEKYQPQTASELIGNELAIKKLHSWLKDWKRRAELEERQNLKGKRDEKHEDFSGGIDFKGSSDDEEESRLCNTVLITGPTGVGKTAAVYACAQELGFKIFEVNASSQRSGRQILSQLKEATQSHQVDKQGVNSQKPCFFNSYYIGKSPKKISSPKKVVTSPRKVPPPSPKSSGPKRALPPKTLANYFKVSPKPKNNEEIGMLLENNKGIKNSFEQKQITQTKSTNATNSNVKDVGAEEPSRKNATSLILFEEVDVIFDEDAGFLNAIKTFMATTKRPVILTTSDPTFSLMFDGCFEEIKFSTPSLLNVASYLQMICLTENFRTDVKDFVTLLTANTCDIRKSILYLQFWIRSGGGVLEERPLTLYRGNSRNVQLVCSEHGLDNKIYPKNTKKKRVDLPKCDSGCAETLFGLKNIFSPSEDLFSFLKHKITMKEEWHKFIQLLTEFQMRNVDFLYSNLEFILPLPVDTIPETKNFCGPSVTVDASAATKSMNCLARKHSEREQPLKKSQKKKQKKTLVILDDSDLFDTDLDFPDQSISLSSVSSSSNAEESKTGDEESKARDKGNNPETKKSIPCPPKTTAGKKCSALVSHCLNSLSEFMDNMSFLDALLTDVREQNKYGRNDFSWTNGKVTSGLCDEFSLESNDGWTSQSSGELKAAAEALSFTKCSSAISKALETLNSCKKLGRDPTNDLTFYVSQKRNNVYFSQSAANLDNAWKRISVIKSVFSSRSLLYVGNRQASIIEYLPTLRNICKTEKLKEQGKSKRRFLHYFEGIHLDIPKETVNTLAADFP
# ELG1-Luc MMS: MMS-stimulated human ELG1 repair inhibition, confirmed; Potency, µM (titrated, usually from 46.1 µM), for the others: top-dose activity change, negative = inhibition, most hits filed as inhibitors; hit rate 53% among 670; HEK293T luciferase-tagged ELG1 level, MMS stimulated; shares compounds with ELG1 DNA repair; AID 624249; also: % is scaled to controls: 0 for no effect and ±100 for the full control effect; nearly all actives have a fitted effect of over 60% in size
# ELG1 5FU viab: confirmation of ELG1 repair inhibitors: viability with 5FU | 670 tested, under 10 active | shares compounds with ELG1 DNA repair | AID 624250 | cell viability with 5-FU, ELG1-dependent repair | Potency, µM (highest dose often 46.1 µM), without a hit: at the highest dose activity change, negative = viability loss, usual class: cytotoxic;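 also: ELG1-luc HEK293T cells cotreated with 5-fluorouridine at 10 µM final; viability measured 16 h after compound addition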
# ELG1 MMS cell: confirmation of ELG1 repair inhibitors: viability with MMS; Cell viability with MMS, ELG1-dependent DNA repair; hit rate 33% among 670; Potency, µM (doses to about 46.1 µM), for inactives: at the top dose activity change, negative = viability loss, most hits filed as cytotoxic; shares compounds with ELG1 DNA repair;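 also: ELG1-luc HEK293T cells co-treated with 10 µM MMS; viability read 16 h after compound addition; % is scaled to controls: 0 for no effect and ±100 for the full control effect; nearly all actives have a fitted effect of over 60% in size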
# Cell viab unstim: unstimulated viability counter-screen for ELG1 repair hits; AID 624252; cell viability counter-screen, unstimulated, luminescence; hit rate 8% among 900; Potency, µM (highest dose often 45.9 µM), without a hit: at the highest dose activity change, negative = loss of viability, actives largely listed as cytotoxic; shares compounds with ELG1 DNA repair;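 also: compound exposure lasted 16 hours before reading; % is scaled to controls: 0 for no effect and ±100 for the full control effect; nearly all actives have a fitted effect of over 55% in size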
# FLuc enzyme: inhibits purified firefly luciferase, counter-screen for ELG1 hits | shares compounds with ELG1 DNA repair | purified firefly luciferase, luminescence counter-screen | Potency, µM (doses to about 57.5 µM), for inactives: top-dose activity, negative = inhibition, hits mostly inhibitors | hit rate 10% among 350; also: % is scaled to controls: 0 for no effect and ±100 for the full control effect
# * marks the source's active call; other numbers are inactive results; i = inactive; ? = inconclusive; nt = no result given; [ ] = remark or other dose. Calls follow the shape of the dose curve; as a rule, active = well fitted curve in the direction sought with a large enough effect; inconclusive = small, poorly fitted or top-dose-only effect, or another doubt; inactive = no such curve, though single readings can be large; an effect the other way counts as inactive or inconclusive. Potency is read from the fitted curve at half-maximal effect.
SMILES,MCF10A rereplic,KB-V1 cytotox,KB-3-1 tox,ELG1 DNA repair,SW480 rereplic,ELG1-Luc inh,ELG1-Luc MMS,ELG1 5FU viab,ELG1 MMS cell,Cell viab unstim,others
CCc1ccc(S(=O)(=O)Nc2nccs2)cc1,?,i,i,7.1%,-1.4%,nt,nt,nt,nt,nt,
[N-]=[N+]=Nc1nc2c(N)ncnc2n1C1OC(CO)C(O)C1O (configuration not stated),nt,nt,nt,nt,nt,3.53µM*,3.97µM*,?,?,7.91µM*,
O=C(COc1ccc(C(=O)c2ccccc2)cc1)Nc1cccnc1,15.1%,?,?,1.03µM*,-19.7%,?,0.996µM*,-1.5%,0.996µM*,?,
CCOn1c(=O)c(-c2cc3ccccc3o2)[n+]([O-])c2ccccc21,2.4%[9.22 µM],i,i,?,-40.3%,nt,nt,nt,nt,nt,
CC(C)(C)OC(=O)NCc1ccc(NC(=O)c2nc[nH]c2C(=O)NCCCCNC(=O)c2[nH]cnc2C(=O)Nc2ccc(CNC(=O)OC(C)(C)C)cc2)cc1,-20.5%,i,?,0.92µM*,-14.5%[9.22 µM],1.12µM*,1.26µM*,-7.5%,?,?,ELG1 FLuc counter=?;FLuc enzyme=1.1%
CN(c1ccccc1C(=O)NC1CCCCC1)S(=O)(=O)c1ccccc1,-3.3%,i,i,-8.0%,2.2%,nt,nt,nt,nt,nt,
Nc1cccc2c3c(oc12)CCCC3,6.8%,?,i,1.3%,2.3%,nt,nt,nt,nt,nt,
O=C(NC(O)C(=O)c1ccccc1)c1ccccn1 (configuration not stated),28.5%,i,?,5.5%,6.2%,nt,nt,nt,nt,nt,
CCOc1cc(S(=O)(=O)NCc2ccncc2)ccc1Cl,11.6%,i,?,?,-18.5%,?,0.561µM*,-8.3%,0.706µM*,-4.4%,ELG1 FLuc counter=-1.2%;FLuc enzyme=0.2%
Cc1ccc(-n2nc3c(=O)n(CC(=O)NCCc4ccccc4C)nc(C)c3c2C)cc1,11.3%,i,?,3.66µM*,4.9%,?,9.96µM*,-13.4%,9.96µM*,?,
Cc1cc(NC(=O)COc2coc(CN3CCN(c4ccccc4F)CC3)cc2=O)no1,-18.7%,i,i,-1.0%,-35.5%,nt,nt,nt,nt,nt,
COC(=O)c1nc2nc(C)cc(C(F)(F)F)n2n1,11.1%,i,i,4.4%,-24.9%,nt,nt,nt,nt,nt,
CCN(CC)S(=O)(=O)c1cccc(S(=O)(=O)N2CCCCC2)c1,-0.9%,i,i,-2.6%,7.1%,nt,nt,nt,nt,nt,
O=C(Nc1ccc(F)cc1)N(Cc1cccs1)Cc1cc2cc3c(cc2[nH]c1=O)OCO3,?,?,i,18.4µM*,-10.0%,8.89µM*,28.1µM*,-5.6%,?,?,ELG1 FLuc counter=?;FLuc enzyme=-15.1%
CCOc1ccc(-c2nn(-c3ccc(F)cc3)c3c2cnc2ccc(F)cc23)cc1,nt,i,i,nt,nt,nt,nt,nt,nt,nt,
CCn1c(SCC(=O)N2CC(C)OC(C)C2)nc2c([nH]c3ccccc32)c1=O (configuration not stated),10.5%,i,i,3.26µM*,0.1%,9.96µM*,-4.7%,?,19.9%,6.2%,
COc1ccc(OC)c(CN2CCN(CC(=O)Nc3ccccc3C(=O)NC3CC3)CC2)c1,-6.6%,i,i,?,0.9%,7.05µM*,?,?,?,?,
COc1ccc(-c2onc(C)c2-c2cscn2)c(O)c1,17.8%,i,i,-17.2%,0.4%,nt,nt,nt,nt,nt,
O=c1[nH]c(=O)n([C@@H]2C[C@H](O)[C@H](CO)O2)cc1C(F)(F)F,nt,nt,nt,nt,nt,?,-2.9%[23.5 µM],-2.9%[23.5 µM],?,8.3%[15.7 µM],ELG1 FLuc counter=-8.8%[28.2 µM];FLuc enzyme=4.8%[35.2 µM]
CCCOC(=O)c1ccc(OCC(O)Cn2c(C)nc3ccccc32)cc1 (configuration not stated),13.2%,?,i,1.46µM*,-10.3%,?,1.77µM*,-4.0%,1.99µM*,?,
CCOC(=O)N/N=C/c1cn(Cc2ccc(Cl)cc2)c2ccccc12,4.5%,?,?,28.4%,3.1%,nt,nt,nt,nt,nt,
COc1ccc(S(=O)(=O)NCCc2nnc3ccc(SCC(=O)Nc4nc(C)cs4)nn23)cc1,4.5%,i,i,0.7%,2.4%,-21.5%,10.3%,6.1%,-6.7%,-4.2%,ELG1 FLuc counter=0.9%;FLuc enzyme=-3.3%
O=C(c1cccc(-n2cnnn2)c1)N1CC=C(c2ccccc2)CC1,-0.4%,i,i,-0.3%,-4.7%,nt,nt,nt,nt,nt,
COc1ccc(NC(=O)CN2CCN(C3c4ccccc4-c4ccccc43)CC2)c(OC)c1,8.2µM*,i,?,3.66µM*,19.4%,3.97µM*,8.88µM*,?,?,-12.1%,
O=C(CSc1nnc(NC(=O)C2CCC2)s1)Nc1ccccc1F,-5.4%,?,i,7.6%,-16.3%,nt,nt,nt,nt,nt,
COc1ccc(-c2nc3c(c(SCC(=O)Nc4cccc(O)c4)n2)Cc2c(CO)cnc(C)c2O3)cc1,-5.3%,i,i,0.9%,-6.8%,nt,nt,nt,nt,nt,
COc1cccc(CNCc2ccco2)c1O,-11.6%,i,i,3.5%,5.2%,nt,nt,nt,nt,nt,
